# Screening results from PubChem.
# Sampled rows, rich in hits. Any-hit rate of the full collection: about 3.3%.
# SARS PLpro yeast = SARS-CoV PLP inhibition in yeast | S. cerevisiae expressing SARS-CoV PLpro, growth rescue | Potency, µM (series often up to 32.9 µM), for inactives: at the top dose activity, positive = growth rescue, usual class: activators | 330,000 compounds, 0.19% hits | AID 485353; calls by dose curve; also: 0% is about no effect; nearly all actives have a fitted effect of over 55% in size
# RE007 growth inh = less growth of the S. pombe RE007 Vpr strain; 360,000 compounds, 0.21% hits; S. pombe RE007 Vpr strain, BacTiter-Glo ATP luminescence, 24 h; Potency, µM (top dose mostly 92.2 µM), without a hit: at the highest dose activity change, negative = less growth, usual class: inhibitors; AID 651644; active = well fitted falling curve with a large enough effect; inconclusive = small, poorly fitted or top-dose-only effect; inactive = no such curve, though single readings can be large or run the other way; also: % is scaled to controls: 0 for no effect and ±100 for the full control effect; nearly all actives have a fitted effect of over 50% in size
#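 Fission yeast strain RE007, carrying one chromosomally integrated HIV-1 vpr copy, was seeded at OD 0.01 in PMG+AL medium with 23 nL pinned compound. After 24 h at 30 °C and 99% humidity, viability was read by BacTiter-Glo luminescence.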
# Sm TGR inh = S. mansoni TGR enzyme inhibition; Q962Y6; purified TGR, DTNB reduction, TNB absorbance 405 nm; Potency, µM (series often up to 114 µM), for the others: at the top dose activity change, negative = inhibition, most hits filed as inhibitors; 360,000 compounds, 3% hits; AID 485364; also: % is scaled to controls: 0 for no effect and ±100 for the full control effect; nearly all actives have a fitted effect of over 60% in size
#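 TGR 20 nM + NADPH 100 uM (dispensed conc.), cpd preinc 15 min RT; start with NADPH (500 uM addition) then DTNB (15 mM addition). Kinetic TNB absorbance, 405 nm filter. Four-parameter Hill fit across titration.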
# NS1 function inh = inhibitors of influenza NS1 protein function. Potency, µM (doses to about 46.1 µM), inactives show at the top dose activity, positive = more growth. 270,000 compounds, 0.4% hits. AID 2326; calls by dose curve; also: actives are rising curves; nearly all actives have a fitted effect of over 50% in size
#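 In this qHTS, NS1 from influenza A is expressed in budding yeast, where it slows growth. Cells are switched from glucose to 2% galactose medium (pH 6.0, -URA), treated with compound, and growth recovery is read at OD600.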
# LmPK inhibitor = LmPK (Leishmania mexicana) enzyme inhibition; Q27686; 290,000 compounds, 0.37% hits; purified LmPK, Kinase-Glo ATP luminescence, 1 h; Potency, µM (doses to about 57.5 µM), inactives show at the top dose activity change, negative = inhibition, hits mostly inhibitors; AID 1721; also: % is scaled to controls: 0 for no effect and ±100 for the full control effect
# Target sequence (Q27686 whole entry, looked up): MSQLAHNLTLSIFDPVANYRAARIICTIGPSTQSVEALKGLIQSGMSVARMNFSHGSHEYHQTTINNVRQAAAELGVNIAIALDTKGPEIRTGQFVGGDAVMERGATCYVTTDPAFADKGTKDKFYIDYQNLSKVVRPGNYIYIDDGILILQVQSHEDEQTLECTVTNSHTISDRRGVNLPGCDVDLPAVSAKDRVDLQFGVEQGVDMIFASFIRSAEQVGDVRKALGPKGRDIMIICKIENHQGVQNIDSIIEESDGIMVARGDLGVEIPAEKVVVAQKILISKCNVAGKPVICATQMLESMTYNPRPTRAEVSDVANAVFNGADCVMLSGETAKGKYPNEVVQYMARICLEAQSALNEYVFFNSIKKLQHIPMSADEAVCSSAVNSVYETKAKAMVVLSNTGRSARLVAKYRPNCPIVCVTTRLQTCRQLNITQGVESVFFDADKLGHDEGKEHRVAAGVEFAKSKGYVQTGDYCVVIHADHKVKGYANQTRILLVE
#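 Kinase-Glo luminescence read after 1 h RT reaction of 0.1 nM LmPK with 0.5 mM PEP and 0.1 mM ADP. Activity scaled between uninhibited and enzyme-free controls.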
# Tb PYK inh = T. brucei pyruvate kinase inhibition. Q57TT1. TbPYK enzyme, Kinase-Glo Plus ATP luminescence, 45 min. Potency, µM (doses to about 76.8 µM), for the others: top-dose activity, negative = inhibition, actives largely listed as inhibitors. 410,000 compounds, 0.12% hits. AID 624173; also: % is scaled to controls: 0 for no effect and ±100 for the full control effect; nearly all actives have a fitted effect of over 50% in size
#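 Activity of T. brucei pyruvate kinase was followed by Kinase-Glo Plus luminescence after the enzyme reacted 45 min at room temperature with 130 uM ADP (final) and substrate. Test compounds were added before ADP at multiple concentrations.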
# * marks the source's active call; other numbers are inactive results; ? = inconclusive; / = no result given; [ ] = remark or other dose. Unless noted, calls follow the shape of the dose curve; as a rule, active = well fitted curve in the direction sought with a large enough effect; inconclusive = small, poorly fitted or top-dose-only effect, or another doubt; inactive = no such curve, though single readings can be large; an effect the other way counts as inactive or inconclusive. Potency is read from the fitted curve at half-maximal effect.
SMILES,SARS PLpro yeast,RE007 growth inh,Sm TGR inh,NS1 function inh,LmPK inhibitor,Tb PYK inh
CN1C2CCC1/C(=C\c1ccccc1F)C(=O)/C2=C/c1ccccc1F,0.5%,3.4%,20µM*,6.4%,-3.7%,-21.4%
CCC(C)n1c(=O)c2sccc2n2c(CCCC(=O)N3CCC(C(N)=O)CC3)nnc12 (stereo unspecified),-9.7%,14.9%,7.08µM*,13.8%,1.3%,5.0%
CC(C)(C)c1ccc(C(=O)Nn2c(CCC(=O)O)ccc2-c2cccs2)cc1,1.1%,13.1%,50.1µM*,?,11.2%,-7.4%
Cc1oc(C)c2c(=O)cc(-c3ccc4c(c3)OCO4)cc(OC(=O)c3ccccc3Cl)c12,/,/,39.8µM*,/,/,-4.7%
COC(=O)CS(=O)(=O)c1nnc([C@H](Cc2ccccc2)NC(=O)OC(C)(C)C)o1,-21.4%,-22.4%,1.41µM*,-138.6%,0.9%,-20.6%
COc1ccc(CCNC(=O)CS(=O)Cc2nc(-c3cccs3)oc2C)cc1OC (stereo unspecified),-1.5%,5.3%,22.4µM*,17.3%,4.3%,-1.7%
O[C@@H](c1cc(-c2ccc(Cl)cc2)nc2ccccc12)C1CCCCN1 (stereo partly specified),/,/,/,-10.1%,/,/
Cc1cc(-c2ccc(S(=O)(=O)Nc3ccccc3F)s2)on1,/,/,1.4%,/,/,-1.5%[15.4 µM]
C[C@H]1COC2=C1C(=O)C(=O)c1c2ccc2c1CCCC2(C)C,-3.8%,-28.9%,3.98µM*,-3.6%,-0.2%,-3.6%
O=c1c(Cl)c(NCCCO)cnn1-c1nc2ccccc2[nH]1,-31.6%,?,8.91µM*,-210.8%,14.1µM*,?
Cc1ccc(C(=O)C2=C(O)C(=O)N(Cc3ccco3)C2c2cccc(Cl)c2)o1 (stereo unspecified),-7.7%,0.5%,50.1µM*,22.7%,-7.5%,-12.6%
CN(CC(=O)Nc1ccccc1Cl)C1CCS(=O)(=O)C1 (stereo unspecified),-1.3%,6.8%,4.0%,/,/,-3.1%
CC(=O)N1CCn2c3c(c(=O)c4cc(C)ccc42)CCC31 (stereo unspecified),7.3%,0.3%,20µM*,6.0%,8.5%,-6.1%
COC(=O)c1cc(NC2(c3ccccc3)C(=O)c3ccccc3C2=O)cc(C(=O)OC)c1,/,/,20.9%,/,/,1.3%
CCCCOc1ccccc1C1CC(=O)Nc2ccc3ccccc3c21 (stereo unspecified),/,/,7.4%,/,/,0.0%
COc1cccc(-c2ccc3c(N)c(C(=O)c4ccc(F)cc4)sc3n2)c1,/,/,7.5%,/,/,-1.2%
CCOC(=O)c1c(C)[nH]c(C(=O)N/N=C\c2ccccc2O)c1C,?,-10.3%,-2.0%,-7.5%,-3.2%,-2.4%
Cc1ccc(C(=O)CSc2nc(C)cc(C)c2C(=O)Nc2cccc(C)c2)cc1,/,/,2.0%,/,/,-0.3%
CC(=O)c1ccc(-n2c(CCC(=O)O)ccc2-c2ccccc2)cc1,1.4%,-4.5%,39.8µM*,5.5%,-2.0%,-7.8%
COc1cccc(-c2nc3c(C#N)c[nH]n3c2NC2CCCC2)c1OC,/,/,-1.6%,/,/,2.8%
Nc1ccc(O)c2c1C(=O)c1ccccc1C2=O,-32.9%,?,-6.5%,2.9%,-29.4%,-21.1%
CCOc1ccc(N(C)S(=O)(=O)c2ccc3c(c2)C(C)(C)C(=O)N3C)cc1,/,/,2.6%,/,/,3.4%
COC(=O)c1ccc(NC(=S)NC2CC2)cc1,0.2%,3.7%,15.8µM*,2.4%,0.6%,4.2%
COc1cccc(CNC(=O)CCc2nnc3n(C)c(=O)c4sccc4n23)c1,/,/,5.4%,/,/,-0.6%
Nc1ccc(Br)c2c1C(=O)c1ccccc1C2=O,-9.4%,-13.9%,12.6µM*,-93.8%,-3.7%,2.8%
SMILES,SARS PLpro yeast,RE007 growth inh,Sm TGR inh,NS1 function inh,LmPK inhibitor,Tb PYK inh
COC(=O)c1ccc(NC(=O)CC2Nc3cc(C)c(C)cc3NC2=O)cc1 (stereo unspecified),/,/,0.8%,/,/,5.1%
N#Cc1c(-n2ncnc2-c2ccccc2Cl)sc2c1CCCCC2,/,/,-4.7%,/,/,2.8%
Cc1ccc(SC2=C(Sc3ccc(C)cc3)C(=O)c3ccccc3C2=O)cc1,-6.5%,-12.8%,?,4.7%,?,?
COc1ccc(-c2nc(CS(=O)(=O)CC(=O)Nc3ccc(Cl)cc3)c(C)o2)cc1,-5.3%,2.7%,35.5µM*,-31.1%,-0.8%,0.6%
COc1ccc(N/C=C2\C(=O)CCc3c2oc2cc(Cl)c(O)c(Cl)c32)cc1,-2.5%,-5.1%,35.5µM*,1.2%,1.1%,-7.3%
O=C(NC(=S)Nc1ccc(CN2CCOCC2)cc1)c1ccco1,1.1%,3.7%,31.6µM*,4.4%,2.7%,-4.4%
CC1=CC(=O)C=C(C)C1=NOS(=O)(=O)c1ccccc1,-29.6%,?,3.98µM*,-193.9%,3.4%,5.0%
COc1ccc([C@]23Cc4ccccc4C(O2)c2c(cc(C)n(Cc4ccccc4)c2=O)O3)cc1,-12.7%[6.58 µM],/,?,-25.4%,-0.3%[11.5 µM],/
COc1ccc(NC(=O)CS(=O)(=O)Cc2nc(-c3ccc(C)cc3)oc2C)cc1,?,8.0%,-33.5%,-5.5%,6.2%,0.3%
CC(/C=N/NC(=O)c1ccncc1)=C\c1ccc(C(C)C)cc1,2.7%,-4.7%,-1.4%,-23.9%,0.0%,-4.0%
Cc1ccccc1-n1c(-c2ccncc2)n[nH]c1=S,1.8%,-5.1%,9.1%,6.5%,31.6µM*,?
CCc1ccccc1NC(=O)C(=O)NCC(c1cccnc1)N1CCN(c2ccccc2F)CC1 (stereo unspecified),/,/,-3.5%,/,/,-2.6%
N/C(=N\OC(=O)c1ccc(F)cc1)c1ccccc1,-14.7%,?,8.6%,-63.7%,7.94µM*,?
COC(=O)c1cccc(NC2CC(=O)N(c3ccc(OC)c(OC)c3)C2=O)c1 (stereo unspecified),-6.1%,-2.0%,35.5µM*,-3.6%,0.1%,-4.1%
COc1ccc(CNC(=O)CS(=O)Cc2nc(-c3ccccc3C)oc2C)cc1 (stereo unspecified),0.6%,2.6%,?,-1.1%,-0.1%,-13.5%
CCCCOc1ccc(C(O)(CC)CCN2CCOCC2)cc1 (stereo unspecified),14.1%,9.8%,20µM*,-8.6%,5.8%,0.0%
CCOC(=O)c1[nH]c2ccccc2c1NC(=O)c1ccc(OC(C)C)cc1,/,/,-1.3%,/,/,-1.5%
CCC(=O)Nc1nc2n(n1)C(c1ccc(OC)cc1)C=C(c1ccccc1)N2 (stereo unspecified),7.9%,/,4.47µM*,10.5%,-0.9%,/
Cc1ccc(S(=O)(=O)CCc2nnc(NC(=O)CCl)s2)cc1C,0.3%,11.0%,5.01µM*,2.7%,5.2%,0.8%
O=C(CSc1ccc2nnc(-c3cccnc3)n2n1)NCc1ccco1,1.3%,-4.2%,31.6µM*,-91.8%,14.8%,-8.6%
N#CCCn1c(=O)c(CCc2ccccc2)nc2cnc(N3CCOCC3)nc21,/,/,/,/,/,-5.5%
